The source of these data is PubChem BioAssay AID434973 (Sanford-Burnham Center for Chemical Genomics, 2010).

About 4,900 (1.5%) of roughly 330,000 compounds were called active. Many of the other results were omitted from the sample, so actives are more common in it than they were. Values without a mark were called inactive.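 The calls were made as follows: active = inhibition above about 50% at the single test dose (limit read from the data); inactive = the rest.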

For the assay, the target named is Sentrin-specific protease 7 (Homo sapiens) (UniProt Q9BQF6). Briefly: SENP7 protease inhibitors, primary screen, biochemical, luminescence, uHTS (AID 434973).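 Also: plate controls were DMSO with enzyme for no effect and no enzyme buffer wells for full effect.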 The conditions noted are these: recombinant SENP7, Z-RLRGG-aminoluciferin luminescence, 40 min; at 5 µM; hits give high values.
The inhibition is the change of the read-out against control, counted positive when it falls. As for `Cc1ccccc1C(=O)Nc1ccc(N2CCCCCC2)cc1`, the inhibition was 60.8% (active).

On to `CCO/N=C(/C)c1c(O)cc(-c2ccccc2)n(-c2ccccc2)c1=O`, for which the inhibition was 0.576%.

Turning to `O=c1[nH]c(/C=C\c2cccc(C(F)(F)F)c2)nc(O)c1[N+](=O)[O-]`, the inhibition was 11.2%.

For `O=C(NC1CCCC1)C(c1ccccn1)N(C(=O)c1csnn1)C1CCCC1` (centres undefined), the inhibition is 4.87%.

In the case of `COc1cc(C(=O)N2CCN(C)CC2)cc(OC)c1OC`, the inhibition is -4.77%.

For the compound `CCOC(=O)c1cnc2c(c(C)nn2CC)c1Cl`, the inhibition is -8.37%.

Regarding `CCOc1ccc(N/C=C/C(=O)c2ccccc2)cc1`, the inhibition was 99.3% (active).

On to `Cc1ccn2cc(C(=O)NC3CCN(Cc4ccccc4)CC3)nc2c1`, for which the inhibition is 5.68%.

`CCCC1CC(C)(C(=O)Cn2[nH]c(=O)ccc2=O)OC1=O` (centres undefined): the inhibition is -0.683%.

With `CC1C(=O)N(Cc2ccccc2)c2ccccc2N1C(=O)c1ccccc1` (centres undefined), the inhibition was -2.81%.

Take `C(=N\Nc1ccc2ccccc2n1)/c1ccc2c(c1)OCO2`: the inhibition was 96.1% (active).

Consider `O=c1oc2cc(O)ccc2cc1-c1ccc(F)cc1`, for which the inhibition is 100% (active).

Turning to `CC1CN(C(=S)SCC(=O)c2ccccc2)CC(C)O1` (centres undefined), the inhibition is 1.97%.

In the case of `CCC1(CC)NC(=O)N(CC(=O)OCC(=O)Nc2ccc(C(F)(F)F)cc2)C1=O`, the inhibition was -0.704%.

Consider `COc1ccc(NC(=O)c2ccco2)cc1NC(=O)c1ccc(C#N)cc1F`, for which the inhibition was 1.99%.

Turning to `Cc1cccc(NC(=O)c2ccc3nsnc3c2)c1C`, the inhibition was 2.56%.

For `CCCCc1cc(=O)oc2cc(C)cc(OCc3nn[nH]n3)c12`, the inhibition is 1.78%.

As for `CCCc1cc(=O)oc2c(C)c(OCC(=O)NCc3ccccn3)ccc12`, the inhibition was 12.3%.

`Cc1ccc(-n2c(C)cc(C(=O)CSc3nnc4ccccn34)c2C)cc1`: the inhibition is -18.4%.

In the case of `CN(C)C(=O)c1ccc(NC(=O)COC(=O)c2cc3c(s2)CCCCC3)cc1`, the inhibition was -2.04%.

As for `COc1ccc2c(c1OC)C(=O)OC2Nc1nc(-c2ccccc2)cs1` (centres undefined), the inhibition is 1.44%.

Consider `COc1ccc(CNC(=O)Cc2ccc(-c3ccccc3)cc2)cc1OC`, for which the inhibition is -4.04%.

Turning to `CCOc1ccc(NC(=O)COC(=O)C2CCC(=O)N2)c([N+](=O)[O-])c1` (centres undefined), the inhibition was -6.28%.

Consider `CC1Cc2ccccc2N1C1=CC(=O)CC(C)(C)C1` (centres undefined), for which the inhibition was -3.44%.

Consider `Cc1ccc(C(=O)N/C(=C/c2cccnc2)C(=O)O)cc1`, for which the inhibition is -9.12%.

Regarding `CC(C)CC(=O)N/C(N)=N/c1nc2ccccc2s1`, the inhibition was 33.4%.

Take `CN(C)CCCN(C(=O)c1ccc(S(=O)(=O)N2CCCCCC2)cc1)c1nc2cc3c(cc2s1)OCCO3`: the inhibition was 4.88%.

Turning to `O=C(Nc1ccccc1F)c1ccc2c(c1)OCO2`, the inhibition is 67.5% (active).

As for `c1ccc(Nc2nc(-c3ccncc3)cs2)nc1`, the inhibition was 85.5% (active).

As to `Cc1ccn2cc(-c3nonc3C)cc2c1`, the inhibition was 4.32%.

For the compound `COc1ccc(S(=O)(=O)N2CCN(c3cnccn3)CC2)cc1`, the inhibition is 4.46%.

As to `Cc1ccccc1Nc1c([N+](=O)[O-])ccc2nonc12`, the inhibition was -0.26%.

With `O=[N+]([O-])c1cc(S(=O)(=O)CCCN2CCOCC2)ccc1F`, the inhibition is -6.87%.

Regarding `CCC1CCCCN1C(=S)Nc1ccc(S(=O)(=O)Nc2ncccn2)cc1` (centres undefined), the inhibition is -9.27%.

`COc1ccc(-n2nnnc2SCC(=O)c2ccc(OC)c(OC)c2)cc1`: the inhibition was 3.65%.

Regarding `CN(Cc1ccc(F)cc1Cl)S(=O)(=O)c1cccs1`, the inhibition is -5.99%.

As to `O=C(COC(=O)c1ccc(F)cc1)Nc1ccc2c(c1)OCO2`, the inhibition was -9.15%.

For the compound `CC(C)CN(Cc1c(O)ccc2c(=O)c(-c3ccccc3)coc12)CC(C)C`, the inhibition is 11.8%.

With `CC(C)NC(=O)c1ccc(Sc2ccccc2)c([N+](=O)[O-])c1`, the inhibition was 4.52%.

For the compound `N/C(=N\OC(=O)CCC1CCCCC1)c1ccccn1`, the inhibition is 82% (active).

Consider `CCNC(=O)N1CCCC(C(=O)c2ccc(-c3ccccc3)cc2)C1` (centres undefined), for which the inhibition is 3.16%.

Regarding `COc1cccc(-c2nc3cc(C)ccc3o2)c1`, the inhibition was 99.9% (active).

With `Cc1ccc(NC(=O)CN(C)CC(=O)Nc2cccc(F)c2)cc1[N+](=O)[O-]`, the inhibition was -3.97%.

Take `O=C1/C(=C/c2coc3ccc(O)cc3c2=O)SC(=S)N1c1ccccc1`: the inhibition is -27.4%.

Regarding `O=C1c2ccccc2NC(c2ccccn2)N1NS(=O)(=O)c1ccccc1` (centres undefined), the inhibition was 0.965%.

As for `Cn1nc(-c2ccccc2)c(CSc2cccc(Cl)c2)c1Cl`, the inhibition is 2.83%.

Consider `O=C(NCC1CCCO1)c1cc2c(s1)CCCC2` (centres undefined), for which the inhibition was 7.59%.

As for `O=C(Nc1ccc(Cl)cn1)c1cnn2cccnc12`, the inhibition was 27.2%.

For the compound `CSCc1ccc(C(=O)Nc2cc(C)cc(C)c2)cc1`, the inhibition was 75.3% (active).

`COc1ccc(S(=O)(=O)n2nc(C)c(S(=O)(=O)N3CCOCC3)c2C)cc1`: the inhibition is -1.04%.

On to `COC(=O)c1sc(NC(=O)c2ccc(OC)cc2OC)nc1C`, for which the inhibition was 101% (active).

Regarding `CCOC(=O)c1cc2cc3ccccc3cc2oc1=O`, the inhibition was 7.03%.

As to `COc1ccc(C(=O)/C=C/Nc2ccccn2)cc1`, the inhibition is 99.2% (active).

With `O=C(CN1CCOCC1)N1CCCc2c1c(=O)oc1ccc(OCc3ccccc3)cc21`, the inhibition was 4.73%.

In the case of `O=C(OCC(=O)N1CCCC1)c1ccco1`, the inhibition was -6.82%.

`CCOc1ccccc1NC(=O)c1cccnc1`: the inhibition is -1.12%.

For the compound `O=C1C=C(c2ccnc3cc(Cl)ccc23)C[C@@H](c2ccc3c(c2)OCO3)C1`, the inhibition is 2.03%.

For the compound `COc1ccc(N2C(=O)CCC(C(=O)Nc3ccccn3)C2c2ccc(OC)c(OC)c2)cc1` (centres undefined), the inhibition was 9.84%.

As for `C(=N/Nc1cc(N2CCOCC2)nc(N2CCOCC2)n1)/c1ccccc1`, the inhibition was 31.9%.

Regarding `CC[C@]12c3[nH]c4cc(CCC(=O)N(C)C)ccc4c3CCN1C(=O)[C@@H](CC(=O)NCCCn1ccnc1)C[C@@H]2C(=O)N1CCN(C(=O)C2CC2)CC1`, the inhibition was -1.68%.

`COCCCNC(=O)[C@H]1N2C(=O)c3ccccc3C2SC1(C)C` (some centres undefined): the inhibition is -7.11%.

As for `CCOc1ccc(-n2cnnn2)cc1S(=O)(=O)N1CCC(C)CC1C` (centres undefined), the inhibition was 7.69%.

Turning to `COc1cc(CNC2CCCCC2)c(Br)cc1OC1CCCC1`, the inhibition is -2.57%.

Turning to `Cc1n[nH]c(=O)c2c(NC(=O)CSc3cc(Cl)ccc3Cl)oc(C)c12`, the inhibition was -0.542%.
